Assay outcomes: PubChem BioAssay, National Center for Advancing Translational Sciences (NCATS)
This is a sample that favours compounds with a hit; in the whole collection about 6.1% have one here.
DRD3 agonist: activates the human D3 dopamine receptor | P35462 | D3R DiscoveRx beta-arrestin cells, luminescence, 90 min | max activation, % | 0.58% of 410,000 active | AID 652048; in the data active = max activation above about 30%
Target sequence (P35462 whole entry, looked up): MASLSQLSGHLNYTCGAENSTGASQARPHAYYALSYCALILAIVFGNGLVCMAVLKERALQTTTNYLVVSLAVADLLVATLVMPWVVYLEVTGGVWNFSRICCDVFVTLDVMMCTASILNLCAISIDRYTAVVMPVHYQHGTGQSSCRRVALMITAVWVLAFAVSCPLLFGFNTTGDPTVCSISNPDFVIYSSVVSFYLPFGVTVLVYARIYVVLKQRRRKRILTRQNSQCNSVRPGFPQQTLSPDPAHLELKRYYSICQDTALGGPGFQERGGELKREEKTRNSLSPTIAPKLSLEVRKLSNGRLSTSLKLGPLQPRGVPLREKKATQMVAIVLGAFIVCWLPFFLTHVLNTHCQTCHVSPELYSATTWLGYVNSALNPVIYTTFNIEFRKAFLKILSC
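Agonist-mode cell screen: cells plated at 1500/well and incubated overnight at 37 °C, then exposed to library compounds for 90 min at 37 °C. Detection reagent was added for 30–60 min at room temperature, and luminescence was read.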
D1 ag: activates the human D1 dopamine receptor; P21728; activation, % at 2 µM; 1% of 360,000 active; AID 504660; HEK293 T-REx D1 cells, calcium flux, agonist mode; in the data active = activation above about 30%
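Tetracycline-induced HEK293 TREx D1 cells, force-coupled to calcium signalling, were dye-loaded with a no-wash calcium kit. Compound was pin-added after a 10 s baseline. Fluorescence was read kinetically at 1 cycle/s for 180 s, with calcium rises flagged as agonism.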
D1 PAM: human D1 dopamine receptor positive modulation | P21728 | HEK293 TREx D1 cells, calcium flux, dopamine EC20 potentiation | potentiation, % at 10 µM | 0.036% of 360,000 active; in the data active = potentiation above about 30%
D3 antag: blocks the human D3 dopamine receptor; max response, negative = inhibition, %; D3R cells, DiscoveRx beta-arrestin luminescence, antagonist mode; stronger effect = lower value; 2.5% of 360,000 active; in the data active = max response below about -50%; inconclusive = no clear call, values can overlap the other calls
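Cells plated overnight at 1500 cells/well, then exposed to library compounds with dopamine controls for 90 minutes at 37 degrees C. DiscoveRx reagent added for 30–60 minutes at room temperature; luminescence read, quantitative HTS format.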
D1 antagonist: antagonists of human D1 dopamine receptor. P21728. HEK293 TREx D1 cells, calcium flux, dopamine EC80; stronger effect = lower value. activity change, negative = inhibition, % at 10 µM. 3.2% of 360,000 active; in the data active = activity change below about -30%
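After overnight tetracycline induction at 30 C, force-coupled D1 HEK293 cells took up a no-wash calcium dye at room temperature. Compounds were added and monitored 180 s, and the response to EC80 dopamine was then recorded.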
Hits are given with their value.

What do the screens show for `O=C(NCC1OCCCN1S(=O)(=O)c1cc(F)ccc1F)C(=O)NC1CCCC1` (stereo not given)?
DRD3 agonist: inactive; D1 ag: inactive; D1 PAM: inactive; D3 antag: inactive; D1 antagonist: inactive

Results for COCCn1c(C)cc(C(=O)COC(=O)c2cncc(Br)c2)c1C ?
DRD3 agonist: inactive; D1 ag: inactive; D1 PAM: inactive; D3 antag: inactive; D1 antagonist: inactive

What do the screens show for `COc1cccc(-c2nnc(SCC(=O)NC3CCCCC3)o2)c1`?
DRD3 agonist: inactive; D1 ag: inactive; D1 PAM: inactive; D1 antagonist: inactive

How did Cc1nn2c(=O)cc(COC(=O)c3cccc(NC(=O)c4ccc(F)cc4)c3)nc2s1 do in these assays?
DRD3 agonist: inactive; D1 ag: inactive; D1 PAM: inactive; D1 antagonist: inactive

How did O=C(NCCOc1ccc(F)cc1)C1CCC(=O)N(CCCN2CCOCC2)C1 (stereo not given) do in these assays?
DRD3 agonist: inactive; D1 ag: inactive; D1 PAM: inactive; D3 antag: inactive; D1 antagonist: inactive

What do the screens show for `CN1CCc2c(sc3c2C(=O)NC(c2ccc(OC(=O)c4ccc(Cl)cc4)cc2)N3)C1` (stereo not given)?
DRD3 agonist: inactive; D1 ag: 145; D1 PAM: inactive; D1 antagonist: inactive

What do the screens show for `CCOC(=O)C1CCN(c2c(C(=O)c3ccc(OCC)cc3)cnc3ccc(OC)cc23)CC1`?
DRD3 agonist: inactive; D1 ag: inactive; D1 PAM: inactive; D1 antagonist: inactive

Results for O=C(NC(c1ccc(Cl)cc1)c1cnccn1)C1CCN(CCOc2ccc(F)cc2)CC1 (stereo not given) ?
DRD3 agonist: inactive; D3 antag: inconclusive

Results for O=C(c1ccc(Cl)c(Cl)c1)N1CCN(Cc2ccc3c(c2)OCO3)CC1 ?
DRD3 agonist: inactive; D1 ag: inactive; D1 PAM: inactive; D3 antag: inactive; D1 antagonist: inactive

What do the screens show for `CN(C(=O)c1ccc(OC2CCN(CCc3ccccc3)CC2)cc1)C1CCOCC1`?
DRD3 agonist: inactive; D1 ag: inactive; D1 PAM: inactive; D3 antag: -82.5; D1 antagonist: inactive

What do the screens show for `COC(=O)c1ccccc1NC(=O)Cn1c(=O)n(-c2cccc(OC)c2)c(=O)c2c(C)c(C(=O)N(C)C)sc21`?
DRD3 agonist: inactive; D1 ag: inactive; D1 PAM: inactive; D1 antagonist: -35

What do the screens show for `COc1ccc(OC)c(NC(=O)COC(=O)c2ccc(S(=O)(=O)N3CCCCC3)cc2)c1`?
DRD3 agonist: inactive; D3 antag: inactive

How did CSc1ccc(CN2CCC(C)(Oc3ccc(-n4ccnc4)cc3)C2)cc1 (stereo not given) do in these assays?
DRD3 agonist: inactive; D3 antag: -97

What do the screens show for `COc1cccc(S(=O)(=O)Nc2ccc3c(c2)C(=O)N(C)C[C@H](OC)[C@H](C)CN(Cc2ccccc2F)[C@@H](C)CO3)c1`?
DRD3 agonist: inactive; D3 antag: inactive

Results for CC(C)(C)C(=O)Nc1ccc2nc(SCCOc3ccccc3Cl)sc2c1 ?
DRD3 agonist: inactive; D1 ag: 30; D1 PAM: inactive; D1 antagonist: inactive

How did O=C1c2ccccc2-c2onc3ccc(N4CCCC4)c1c23 do in these assays?
DRD3 agonist: inactive; D1 ag: 167; D1 PAM: inactive; D3 antag: inconclusive; D1 antagonist: inactive

Results for O=C(Oc1ccccc1)c1cccc2cccnc12 ?
DRD3 agonist: inactive; D1 ag: inactive; D1 PAM: inactive; D3 antag: -53.6; D1 antagonist: inactive

How did Cc1c(Cl)cccc1Nc1nc(N)nc(CN2CCc3ccccc3C2)n1 do in these assays?
DRD3 agonist: inactive; D1 ag: inactive; D1 PAM: inactive; D3 antag: -64.0; D1 antagonist: inactive

What do the screens show for `O=C(C[n+]1ccccc1)N/N=C/c1cc(Br)ccc1O`?
DRD3 agonist: inactive; D1 ag: inactive; D1 PAM: inactive; D3 antag: -89; D1 antagonist: inactive

How did Cc1cc2c(s1)c1cnn(Cc3ccc(S(C)(=O)=O)cc3)c(=O)c1n2C do in these assays?
D1 ag: inactive; D1 PAM: inactive; D1 antagonist: inactive

What do the screens show for `COc1ccc(S(=O)(=O)N2CCCCC2)cc1NC(=O)CSc1nnc(C2CC2)n1C`?
DRD3 agonist: inactive; D1 ag: inactive; D1 PAM: inactive; D3 antag: inactive; D1 antagonist: inactive

What do the screens show for `O=C(Cn1c(=O)oc2ccccc21)Nc1cccc(Cl)c1`?
DRD3 agonist: inactive; D1 ag: inactive; D1 PAM: inactive; D3 antag: inactive; D1 antagonist: inactive

What do the screens show for `Cc1cc(C(C)(C)C)ccc1OCCOCCN1CCCC1`?
DRD3 agonist: inactive; D1 ag: inactive; D1 PAM: inactive; D3 antag: inactive; D1 antagonist: inactive

What do the screens show for `O=C(Cn1c(=O)sc2ccccc21)N1CCOCC1`?
DRD3 agonist: inactive; D1 ag: inactive; D1 PAM: inactive; D3 antag: inactive; D1 antagonist: inactive

How did CS(=O)(=O)N(CC(=O)N1CCc2ccccc2C1)c1cccc([N+](=O)[O-])c1 do in these assays?
DRD3 agonist: inactive; D1 ag: inactive; D1 PAM: inactive; D3 antag: inactive; D1 antagonist: -78

What do the screens show for `COc1ccc(CP(=O)(c2ccccc2)c2ccccc2)cc1`?
DRD3 agonist: inactive; D1 ag: inactive; D1 PAM: inactive; D3 antag: inactive; D1 antagonist: inactive

What do the screens show for `COc1cc(/C=N/NC(=O)CNC(=O)c2ccco2)ccc1O`?
DRD3 agonist: inactive; D1 ag: inactive; D1 PAM: inactive; D3 antag: inactive; D1 antagonist: -48.1

How did Cc1ccc(OCC(=O)N(C)CC(=O)N(CC(C)C)c2c(N)n(CC(C)C)c(=O)[nH]c2=O)c(C)c1 do in these assays?
DRD3 agonist: inactive; D1 ag: inactive; D1 PAM: inactive; D3 antag: inactive; D1 antagonist: -31.0

What do the screens show for `CCOc1cc(C(=O)NCc2nc(-c3cccc(C)c3)no2)cc(OCC)c1OCC`?
DRD3 agonist: inactive; D1 ag: inactive; D1 PAM: inactive; D1 antagonist: -30.7

How did C=CCNCCCOc1ccc(Cl)cc1Br do in these assays?
DRD3 agonist: inactive; D1 ag: inactive; D1 PAM: inactive; D3 antag: -67; D1 antagonist: inactive

Results for CCOC(=O)CC1C(=O)NCCN1c1nc2ccc(C)cn2c(=O)c1/C=C1\SC(=S)N(CC(C)C)C1=O (stereo not given) ?
DRD3 agonist: inactive; D1 ag: 320; D1 PAM: inactive; D3 antag: inactive; D1 antagonist: inactive

What do the screens show for `COc1ccc(NCC(O)Cn2cnc3c2c(=O)n(C)c(=O)n3C)cc1` (stereo not given)?
DRD3 agonist: inactive; D1 ag: inactive; D1 PAM: inactive; D3 antag: inactive; D1 antagonist: inactive

How did Cc1nc2c(OCc3ccc(C(F)(F)F)cc3)cccn2c1N(C)CC1CC1 do in these assays?
DRD3 agonist: inactive; D3 antag: -99

What do the screens show for `O=C(NCCN1CCC(n2c(=O)[nH]c3ccccc32)CC1)c1ccc(Cl)cc1`?
DRD3 agonist: inactive; D3 antag: -51
